NPC1 promoter act = activates the NPC1 promoter. Huh7 NPC1 promoter luciferase reporter, 24 h. Potency, µM (series often up to 9.22 µM), for the others: at the highest dose activation, actives largely listed as activators. 320,000 tested, 2.4% active. AID 485313; further: % of control where 0% means no effect; nearly all actives have a fitted effect of over 60% in size
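Huh7 cells stably carrying NPC1 promoter–luciferase, plated in Opti-MEM with 10% FBS for 2 h, were exposed to compound in DMSO for 24 h at 37 °C; luciferase reagent was added for 10 min and luminescence read.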
ELG1 repair inh = ELG1-dependent DNA repair inhibition; HEK293T ELG1-luciferase reporter, luminescence, 16 h; DNA damage induced by 5-fluorouridine; Potency, µM (highest dose often 46.1 µM), inactives show at the highest dose activity change, negative = inhibition, most hits filed as inhibitors; 330,000 tested, 2.3% active; further: on the % scale 0 is the no-effect control and ±100 the full control effect; nearly all actives have a fitted effect of over 55% in size
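Step one: seed 2,000 cells per well. Step two: pin-transfer compound or DMSO alongside 5-fluorouridine. Step three: incubate 16 hr, 37 °C, 5% CO2. Step four: add ONE-Glo, wait 30 min, read luminescence.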
Rab9 prom act = activators of Rab9 promoter | Huh7 Rab9 promoter-luciferase reporter, luminescence, 24 h | Potency, µM (series often up to 9.22 µM), inactives show at the highest dose activation, negative = inhibition, usual class: activators | 320,000 tested, 2.8% active | AID 485297; further: % of control where 0% means no effect; nearly all actives have a fitted effect of over 60% in size
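Cell-based reporter: Huh7 stable for Rab9 promoter-driven luciferase, plated in reduced-serum medium with 10% FBS at 1500 cells/well, compound-treated 24 h at 37 °C, luminescence read after 10 min reagent.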
ELG1 genotox = genotoxicity induction in ELG1-luciferase HEK293T cells; 330,000 tested, 1.3% active; HEK293T ELG1-luciferase reporter, luminescence, 16 h; AID 504466; Potency, µM (highest dose often 46 µM), for inactives: at the top dose activity change, positive = activation, hits mostly activators; further: % of control where 0% means no effect; nearly all actives have a fitted effect of over 60% in size
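After overnight (16 hr) compound treatment at 37 °C, ELG1-luciferase HEK293T cells were lysed with ONE-Glo; luminescence quantified 30 min later at room temperature.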
SMN2 splice enh = increases expression of the SMN2 splice variant | HEK293 SMN2-luciferase splicing reporter, luminescence, 30-36 h | Potency, µM (highest dose often 46.1 µM), for inactives: at the top dose activity change, positive = activation, hits mostly activators | 210,000 tested, 2.8% active | AID 1458; further: % of control where 0% means no effect; nearly all actives have a fitted effect of over 55% in size
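qHTS luciferase splicing reporter: luminescence rises when SMN2 exon 7 is included in transfected HEK293 cells. Compound exposure lasted 30-36 h at 37C, with 4.5 mM final sodium butyrate as control, followed by a ONE-Glo read.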
FLuc modulator = counter-screen for miR-21 project: firefly luciferase inhibitors or activators; P08659; Potency, µM (top dose mostly 57.5 µM), for inactives: top-dose activity change, negative = inhibition, most hits filed as inhibitors; purified FLuc, Km substrates, luminescence inhibition; 360,000 tested, 6.9% active; AID 588342;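 further: plate controls were vehicle for no effect and reference inhibitor for full effect; nearly all actives have a fitted effect of over 55% in size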
Target sequence (P08659 whole entry, looked up): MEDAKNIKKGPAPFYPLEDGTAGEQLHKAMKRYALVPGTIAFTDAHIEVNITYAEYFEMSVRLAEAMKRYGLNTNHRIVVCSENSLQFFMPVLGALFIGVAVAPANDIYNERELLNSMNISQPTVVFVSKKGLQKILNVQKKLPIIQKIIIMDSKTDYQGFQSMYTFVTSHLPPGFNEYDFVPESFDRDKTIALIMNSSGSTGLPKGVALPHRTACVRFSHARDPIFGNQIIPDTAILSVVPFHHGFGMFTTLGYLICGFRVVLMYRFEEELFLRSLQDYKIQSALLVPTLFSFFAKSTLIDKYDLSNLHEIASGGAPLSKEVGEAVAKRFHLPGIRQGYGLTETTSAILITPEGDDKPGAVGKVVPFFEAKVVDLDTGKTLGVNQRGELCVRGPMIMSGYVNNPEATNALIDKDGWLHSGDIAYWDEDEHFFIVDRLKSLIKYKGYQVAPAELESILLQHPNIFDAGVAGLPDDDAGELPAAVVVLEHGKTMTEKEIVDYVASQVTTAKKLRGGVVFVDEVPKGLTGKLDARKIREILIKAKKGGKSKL
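Purified P. pyralis luciferase (10nM final) with 10uM D-luciferin and 10uM ATP (Km levels) in 50mM Tris acetate pH 7.5, 10mM Mg acetate, 0.01% Tween-20, 0.05% BSA; qHTS 6-point titration, ~60 µM downward; luminescence read.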
* marks the source's active call; other numbers are inactive results; ? = inconclusive; . = no result shown; [ ] = remark or other dose. This is a sample that favours compounds with a hit; in the whole collection about 9.2% have one here. The call rests on the fitted dose curve; in most records, active means well fitted curve in the direction sought with a large enough effect; inconclusive means small, poorly fitted or top-dose-only effect, or another doubt; inactive means no such curve, though single readings can be large; an effect the other way counts as inactive or inconclusive. Potency means the concentration at half of the fitted maximal effect.

SMILES	NPC1 promoter act	ELG1 repair inh	Rab9 prom act	ELG1 genotox	SMN2 splice enh	FLuc modulator
COc1ccc(NC(=O)Cc2nnc(SCC(=O)Nc3ccccc3)n2C)cc1	3%	7%	6%	2%	.	17µM*
CCCCNc1c(-c2ccc(-c3cccc(Cl)c3)cc2)nc2ccccn12	?	?	4µM*	-1%	.	11µM*
Cc1cccc2cc(CN(Cc3ccco3)C(c3nnnn3CCc3ccccc3)C(C)C)c(=O)[nH]c12 (stereo unspecified)	-5%	9.2µM*	-6%	-10%	-11%	0%
CCc1ccc(-c2ccc(SCc3ccccn3)nn2)cc1	3.2µM*	?	?	?	?	8.5µM*
O=C(O)/C=C/c1ccccc1Oc1ccc(Cl)cc1Cl	0%	6%	-3%	1%	3%	15µM*
COc1ccc(-c2nnc(SCC#N)o2)cc1	0%	?	1%	?	-10%	-7%
COc1ccc(OC)c(NC(=O)c2ccc(-c3csc(C)n3)cc2)c1	25%	?	25%	7%	.	5.4µM*
Oc1ccc(/C=N/N2CCCCC2)cc1O	-22%	?	-3%[1.84 µM]	?	.	?
COc1cc(/C=C(/C(=O)c2cccs2)c2nc3ccccc3[nH]2)ccc1O	1%	?	13%	-5%	-27%	6.7µM*
COc1cccc(NC(=O)NC2CCN(CC(=O)Nc3ccccc3[N+](=O)[O-])CC2)c1	2%	21µM*	4%	-16%	.	-5%
CCCCC(=O)Nc1ccc2oc(-c3ccncc3)nc2c1	2%	11%	4%	18%	-6%	-20%
Cc1ccc(C(=O)/C=C/c2cn(CN3CCN(C)CC3)c3ccccc23)cc1	?	?	?	15µM*	14%	4.8µM*
Cc1ccc(OCC(=O)N2CCN(c3ccc([N+](=O)[O-])c(N4CCOCC4)c3)CC2)cc1	1%	22%	-4%	-1%	4%	-2%
CSCCNC(=O)c1cccc(Cl)c1	-2%	17%	-1%	0%	-10%	1%
C=CCn1c(C)cc(C(=O)CSc2nnc(-c3cccc(S(=O)(=O)N(CC)CC)c3)o2)c1C	0%	16µM*	1%	-1%	.	?
CC(C)(C)CN1CCNC(=O)C1CC(=O)NCCN1CCCc2ccccc21 (stereo unspecified)	4%	0%	1%	0%	.	-1%
O=C(O)c1cc(N/N=C/c2cccc3ccccc23)ccc1Cl	0.79µM*	?	1.4µM*	?	.	7.6µM*
CCc1nn(CC(=O)NCCCOC)c(=O)c2cc3ccccc3n12	.	.	.	.	-2%	4%
CC(=O)c1ccc(OCc2cc(C(=O)NCCN3CCCC(O)C3)no2)cc1 (stereo unspecified)	-3%	9%	-1%	-1%	.	4%
CC(=O)Nc1sc(N/N=C\c2ccccc2Cl)nc1-c1cccs1	4%	?	13%	?	-20%	-18%
Cc1ccc(-n2c(=O)c3sccc3n(Cc3cc(=O)n4cc(Cl)ccc4n3)c2=O)cc1F	-1%	12%	-2%	2%	35µM*	1%
c1cc(-c2nnc(-c3ccncc3)o2)ccn1	-1%	8%	3%	0%	5%	3%
C=CCCCCCCCCc1nc(SCC(C)=O)n[nH]1	-3%	23µM*	-1%	-4%	.	0%
NC(=O)CCC(NC(=S)Nc1ccccc1)C(=O)O (stereo unspecified)	-2%	6%	9%	1%	.	-1%
CCCOc1ccc(-c2nnc(-c3ccncc3)o2)cc1	3.5µM*	?	?	2.1µM*	?	4.8µM*
C/C(=N\N1C(=O)c2ccccc2NC1c1ccco1)c1ccccc1O (stereo unspecified)	?	?	0.35µM*	?	4µM*	?
CCOC(=O)c1[nH]c2cc(OC)c(OC)cc2c1NC(=O)CN1CCN(C)CC1	-4%	-10%	-3%	21µM*	.	-1%
Cc1cccc(/C(N)=N/OC(=O)c2ccncc2)c1	1.1µM*	?	4µM*	?	.	8.5µM*
CC(C)(C)c1ccc(C(=O)NC(=S)Nc2ccc(N3CCOCC3)cc2)cc1	-7%	?	-4%	11%	2.8µM*	-9%
